From PubChem BioAssay AID1460 (National Center for Advancing Translational Sciences (NCATS), 2008)
Screen size: about 270,000 compounds; about 5,800 (2.1%) were called active. Roughly 16% stayed inconclusive and do not appear here. This excerpt belongs to a sample that is enriched for actives. Values without a mark were called inactive. The call rests on the fitted dose curve; in most records, active means well fitted inhibition curve with a large enough effect; inconclusive means small, poorly fitted or top-dose-only effect; inactive means flat fitted curve, though single readings scatter.

Molecular target: Microtubule-associated protein tau (Homo sapiens) (UniProt P10636)
Experiment: qHTS for Inhibitors of Tau Fibril Formation, Thioflavin T Binding; further: nearly all actives have a fitted effect of over 55% in size
Conditions: recombinant tau K18 P301L (four-repeat tau fragment), heparin-induced fibrillization, ThT fluorescence; series mostly up to 57.4 µM; activity, negative = inhibition: at the top concentration
In short: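 Heparin-induced (20 uM) aggregation of recombinant human K18 P301L tau, 15 uM unlabeled with 0.24 uM labeled, pH 7 acetate buffer, 6 hr at 37 C with compound. Fibrils quantified by 30 uM ThT fluorescence after 1 hr ambient incubation.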
On the % scale 0 is the no-effect control and ±100 the full control effect; potency means the concentration at half of the fitted maximal effect.

Chain of Microtubule-associated protein tau (Homo sapiens) (P10636 561-689 P618L limits assumed): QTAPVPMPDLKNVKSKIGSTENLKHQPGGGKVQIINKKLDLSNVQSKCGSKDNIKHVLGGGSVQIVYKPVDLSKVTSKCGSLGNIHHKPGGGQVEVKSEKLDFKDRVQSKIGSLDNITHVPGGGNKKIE

SMILES | activity, negative = inhibition | Potency
COc1cc(C(=S)NCc2ccccc2)cc(Br)c1O | – | 35.5 µM (active)
CCOC(=O)Cc1csc(NC(=O)CSc2nc(C)cc(=O)[nH]2)n1 | – | 28.2 µM (active)
O=C(/C=C/Nc1ccccc1OC(F)(F)F)C(F)(F)F | 12.2% | –
c1cnc(Nc2nc(-c3ccc4ccccc4c3)cs2)nc1 | -9.51% | –
COC(=O)C1=C(C)N(C(C)c2ccccc2)C(=O)/C1=C\c1ccco1 (stereo not given) | – | 22.4 µM (active)
O=[N+]([O-])c1cccc(S(=O)(=O)N2CCCCCC2)c1 | -12.3% | –
CCOC(=O)c1ccc(CN(Cc2ccccc2)S(=O)(=O)c2ccc(Cl)cc2)cc1 | 2.81% | –
CCCNC(=O)c1ccc(Cn2c(SCC(N)=O)nc3ccccc3c2=O)cc1 | 6.62% | –
COc1ccc(CCNc2ncnc3onc(-c4ccc(Cl)cc4)c23)c(OC)c1 | -0.33% | –
COc1cc(/C=N\Nc2ccc([N+](=O)[O-])cn2)ccc1OCC(=O)O | – | 12.6 µM (active)
CCc1ccc(NC(=O)CCS(=O)(=O)c2cc3c(cc2Cl)NC(=O)CO3)cc1 | 1.33% | –
Cc1cc(C(=O)COC(=O)CCCN2C(=O)c3ccccc3C2=O)c(C)n1C | -9.79% | –
Cc1cccn2c(=O)c(/C=C3\SC(=S)N(CC(C)C)C3=O)c(NCCCOC(C)C)nc12 | -13.2% | –
CCOc1ccccc1N=C1NC(=O)CS1 | -1.39% | –
COc1ccc(-n2c(=O)c3sc4ccccc4c3n(CC(=O)Nc3cccc(C)c3)c2=O)cc1 | -3.04% | –
COc1ccc(C2=NN(c3ccccc3)C(c3cccs3)C2)cc1 (stereo not given) | -9.36% | –
Cc1cc2c(cc1S(=O)(=O)CCC(=O)Nc1ccc(OC(F)(F)F)cc1)OCC(=O)N2 | -7.52% | –
CCc1ccc(S(=O)(=O)c2nnn3c2nc(N2CCN(CC)CC2)c2sccc23)cc1 | -2.76% | –
O=C(Nc1ccccc1Cl)N1CCC(CN2CCCCC2)CC1 | 0.774% | –
CCOc1ccc2nc(N3CCCC(C(=O)Nc4cc(C)ccc4C)C3)sc2c1 (stereo not given) | -8.84% | –
CCOC(=O)C1=NO[C@@]2(C=C(Br)C(=O)[C@H]3O[C@H]32)C1 | – | 15.8 µM (active)
CCCc1nn2c(=O)cc(COC(=O)c3ccc(NC(=O)C(C)Oc4ccccc4)cc3)nc2s1 (stereo not given) | -5.44% | –
CCN1CCN(c2ncc3c(n2)CC(c2ccccc2O)CC3=O)CC1 (stereo not given) | -2.07% | –
Cc1cccc(S(=O)(=O)c2cn(Cc3ccccc3)c3cc(N4CCOCC4)c(F)cc3c2=O)c1 | -7.93% | –
COC(=O)Cc1[nH]n(-c2nc3ccccc3s2)c(=O)c1C(C)=Nc1ccc(OC)cc1 | 12% | –

SMILES | activity, negative = inhibition | Potency
O=c1[nH]n2c(=O)c3c([nH]c2c1N=Nc1ccccc1)CCC3 | – | 3.16 µM (active)
COc1ccc(CNC(=O)CSc2nc3ccccc3nc2Cc2ccccc2)cc1 | 0.19% | –
COc1ccc(OC)c(-c2nc(C(N)=O)c3c(n2)n(-c2ccc4c(c2)OCO4)c(=O)n3C)c1 | -10.3% | –
COc1ccc(C)cc1N(C)C(=O)c1c(C)oc2ncnc(N3CCOCC3)c12 | -4.51% | –
CCOC(=O)CCCNC(=O)COC(=O)/C=C/c1ccc2c(c1)OCO2 | 4.19% | –
COc1cccc(CNS(=O)(=O)c2cc3c(cc2C)n(C)c(=O)c(=O)n3C)c1 | -7.39% | –
Cc1ccc(-n2[nH]c(C)c(/C=N/N3C(=O)c4cccc5cccc(c45)C3=O)c2=O)cc1 | – | 22.4 µM (active)
CCSc1ncnc2c(C#N)c3n(c12)CCCCC3 | -2.45% | –
N#CC1=C(N)Oc2c(sc3ccccc23)C1c1ccco1 (stereo not given) | – | 15.8 µM (active)
CC1CCN(S(=O)(=O)c2ccc3c(ccn3CCC(=O)NCc3ccc(N(C)C)cc3)c2)CC1 | -18.4% | –
O=C(O)Cc1sc(-c2ccc(C(=O)O)cc2)nc1-c1ccccc1 | 2.5% | –
CCCN(CC(=O)Nc1ccc(C(N)=O)cc1)CC(=O)Nc1ccccc1C | -3.27% | –
CC1Cc2cc(S(=O)(=O)CCC(=O)Nc3ccc(F)c(Cl)c3)ccc2N1C(=O)C1CC1 (stereo not given) | 1.55% | –
CCc1ccccc1NC(=O)c1ccc(F)c(S(=O)(=O)NC2CCCCCC2)c1 | 7.47% | –
Cc1ccc(NC(=S)NCCN2CCOCC2)cc1 | -4.08% | –
COc1ccc(-c2nc3scc(CCNS(=O)(=O)c4cc(F)ccc4OC)n3n2)cc1OC | -10.1% | –
CCCn1ccc2c(OCC(=O)NCc3ccc(F)cc3)cccc2c1=O | -9.18% | –
CC(=O)NCCC(=O)Nc1cc(S(=O)(=O)N2CCOCC2)ccc1N1CCOCC1 | 1.5% | –
CCOc1ccc(CC(=O)NCCc2csc3nc(-c4ccccc4F)nn23)cc1 | -7.65% | –
CCN(CC)c1ccc2oc(=O)c(C)nc2c1 | – | 7.94 µM (active)
O=c1cc(CSc2ncn[nH]2)[nH]c2ccc(F)cc12 | -1.06% | –
Cc1ccc2[nH]c3c(=O)n(CC(=O)NC(C)C)ncc3c2c1 | -3.68% | –
CCOc1ccc(N=C2SC(C(=O)O)CC(=O)N2C)cc1 (stereo not given) | 8.58% | –
O=C(N/N=C/c1ccc([N+](=O)[O-])cc1)c1c[nH]c2ccccc12 | – | 2.82 µM (active)
COc1ccc(N2CCN(C(=O)CSc3ncnc4c3cnn4-c3ccc(OC)cc3)CC2)cc1 | -11.1% | –
